From PubChem BioAssay
HP1b chromo inh = HTS for Inhibitors of HP1-beta Chromodomain Interactions with Methylated Histone Tails. Chromobox protein homolog 1 (Homo sapiens), P83916. Potency, µM (titrated, usually from 114 µM), inactives show at the top dose activity change, negative = inhibition, actives largely listed as inhibitors. AlphaScreen HP1-beta / biotin-H3K9me3 peptide binding. 390,000 tested, 0.56% active. AID 540317, 2011; also: nearly all actives have a fitted effect of over 70% in size
Target sequence (P83916 whole entry, looked up): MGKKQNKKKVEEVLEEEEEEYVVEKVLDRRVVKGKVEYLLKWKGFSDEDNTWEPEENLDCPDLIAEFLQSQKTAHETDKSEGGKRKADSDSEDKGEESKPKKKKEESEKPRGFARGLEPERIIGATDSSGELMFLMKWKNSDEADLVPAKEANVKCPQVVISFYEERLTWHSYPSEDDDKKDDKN
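AlphaScreen: HP1-beta (50 nM) preformed 30 min with biotin-H3(1-18)K9me3 peptide (50 nM) in PBS pH 7.4, 0.01% Tween-20. Compound added for 30 min at RT, then streptavidin donor/nickel chelate acceptor beads (10 ug/mL) for 30 min.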
JMJD2A Tudor = qHTS Assay for Inhibitors of JMJD2A-Tudor Domain; Lysine-specific demethylase 4A (Homo sapiens), O75164; Potency, µM (top dose mostly 114 µM), for inactives: at the top dose activity change, negative = inhibition, actives largely listed as inhibitors; AlphaScreen JMJD2A-Tudor / H3K4me3 peptide binding; 390,000 tested, 4.4% active; also: % is scaled to controls: 0 for no effect and ±100 for the full control effect; nearly all actives have a fitted effect of over 50% in size
Sfp inh = qHTS Assay for Inhibitors of Bacillus subtilis Sfp phosphopantetheinyl transferase (PPTase) | 4'-phosphopantetheinyl transferase ffp (Bacillus subtilis), Q9F4F7 | Biochemical Sfp PPTase activity, qHTS | Potency, µM, for the others: largest response in the series, negative = inhibition, hits mostly inhibitors | 310,000 tested, 3.5% active;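 also: the enzyme is Sfp with the accession as filed and its product quenches rhodamine fluorescence; 0% = enzyme reaction without inhibitor and -100% = no enzyme wells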
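Step 1, compound plus 15 nM Sfp-PPTase, 15 min, room temperature. Step 2, add rhodamine-CoA (5 uM) and BHQ-2-YbbR (12.5 uM). Step 3, read 525/598 nm fluorescence at 0 and 30 min.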
BAZ2B block = qHTS Assay for Inhibitors of BAZ2B; Bromodomain adjacent to zinc finger domain protein 2B (Homo sapiens), Q9UIF8; AlphaScreen BAZ2B-H3K14Ac peptide displacement; Potency, µM (doses to about 114 µM), inactives show at the top dose activity change, negative = inhibition, usual class: inhibitors; 360,000 tested, 4.4% active; AID 504333, 2011; also: % is scaled to controls: 0 for no effect and ±100 for the full control effect; nearly all actives have a fitted effect of over 60% in size
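Multi-concentration screen (max 110 uM) measuring displacement of acetylated histone H3 peptide from BAZ2B by AlphaScreen, using 50 nM protein, 50 nM peptide and 10 ug/mL streptavidin donor plus Ni-chelate acceptor beads.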
G9a inh = qHTS Assay for Inhibitors of Histone Lysine Methyltransferase G9a. G9a H3K9 monomethylation, AlphaScreen, 2 h. Potency, µM (top dose mostly 102 µM), for the others: at the highest dose activity, negative = inhibition, hits mostly inhibitors. 350,000 tested, 8.8% active; also: % is scaled to controls: 0 for no effect and ±100 for the full control effect; nearly all actives have a fitted effect of over 75% in size
Target sequence (Q96KQ7 913-1193 limits assumed): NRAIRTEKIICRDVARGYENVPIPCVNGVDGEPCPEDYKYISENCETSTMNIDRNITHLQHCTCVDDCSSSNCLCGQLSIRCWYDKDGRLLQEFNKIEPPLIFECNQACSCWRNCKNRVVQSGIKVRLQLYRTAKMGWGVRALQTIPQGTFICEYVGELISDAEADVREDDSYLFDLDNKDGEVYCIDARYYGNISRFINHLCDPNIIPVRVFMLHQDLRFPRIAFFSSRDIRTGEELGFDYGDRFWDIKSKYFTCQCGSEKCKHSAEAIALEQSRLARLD
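Quantitative HTS format: methyltransferase activity on a biotin-tagged H3K9 peptide is measured by AlphaScreen, using a rabbit anti-monomethyl-H3K9 antibody with streptavidin donor and anti-IgG acceptor beads. Final levels are 20 nM enzyme, 500 nM peptide, 20 uM SAM; 2 h RT.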
The depositor's hits bear a star; [ ] = another dose, or the depositor's remark. Shown are actives, neighbours in structure and some others; about 12% of the full set was active somewhere. Calls follow the shape of the dose curve; as a rule, active = well fitted curve in the direction sought with a large enough effect; inconclusive = small, poorly fitted or top-dose-only effect, or another doubt; inactive = no such curve, though single readings can be large; an effect the other way counts as inactive or inconclusive. Potency is read from the fitted curve at half-maximal effect.

How did OC(CNCC#Cc1ccccc1)c1ccccc1 (stereo unspecified) do in these assays?
HP1b chromo inh: 36%; JMJD2A Tudor: -14%; Sfp inh: 18%; BAZ2B block: -26%; G9a inh: inconclusive

Results for CCC(c1nnnn1Cc1ccco1)N1CCN(C(=O)c2ccco2)CC1 (stereo unspecified) ?
HP1b chromo inh: 29%; JMJD2A Tudor: inconclusive; Sfp inh: -3%; BAZ2B block: inconclusive; G9a inh: 2%[59 µM]

What do the screens show for `COc1ccc(C2NC(=O)c3sc(=S)n(-c4ccccc4)c3N2)cc1` (stereo unspecified)?
HP1b chromo inh: 25%; JMJD2A Tudor: -13%; Sfp inh: 50µM*; BAZ2B block: -12%; G9a inh: -43%[12.7 µM]

Results for Cc1ccc(Cc2ccccc2C(=O)O)cc1 ?
HP1b chromo inh: 49%; JMJD2A Tudor: -10%

How did CCOC(=O)CC1C(=O)NCCN1c1nc2ccc(C)cn2c(=O)c1/C=C1\SC(=S)N(CC(C)C)C1=O (stereo unspecified) do in these assays?
HP1b chromo inh: -17%; JMJD2A Tudor: -26%; Sfp inh: -4%; BAZ2B block: 79µM*; G9a inh: inconclusive

How did CC(=O)Oc1ccc(C(=O)OCC(=O)c2c(N)n(C)c(=O)n(C)c2=O)cc1OC(C)=O do in these assays?
HP1b chromo inh: 21%; JMJD2A Tudor: 9%; Sfp inh: 18%; BAZ2B block: -25%; G9a inh: 50µM*

Results for CC(=O)Nc1ccc(NC(=O)C2CC(=O)N(Cc3ccco3)C2)cc1 (stereo unspecified) ?
HP1b chromo inh: 44%; JMJD2A Tudor: -9%; BAZ2B block: 1%; G9a inh: 16µM*

How did CCN1CCN(CCOCCOc2ccccc2-c2ccccc2)CC1 do in these assays?
Sfp inh: 50µM*; BAZ2B block: 20µM*; G9a inh: 7.9µM*

What do the screens show for `COc1ccccc1-c1cc(-c2ccccc2)nc(SC(C(N)=O)c2ccccc2)c1C#N` (stereo unspecified)?
HP1b chromo inh: 38%; JMJD2A Tudor: -13%; Sfp inh: -16%; BAZ2B block: 79µM*; G9a inh: -29%[59 µM]

Results for CCN(CC)c1ccc(NC(=O)Nc2cccc3ccccc23)cc1 ?
HP1b chromo inh: -10%; JMJD2A Tudor: -24%; Sfp inh: -21%; BAZ2B block: inconclusive; G9a inh: 3.2µM*

What do the screens show for `COc1cccc(Cn2c(=O)c(-c3cccs3)nc3cnc(OCc4ccccc4)nc32)c1`?
Sfp inh: 22%; G9a inh: 6%[0.501 µM]

What do the screens show for `Cc1ccc(CNc2ccc3c(c2)OCO3)cc1`?
HP1b chromo inh: -24%; JMJD2A Tudor: 45µM*; Sfp inh: 56µM*; BAZ2B block: 50µM*; G9a inh: inconclusive

What do the screens show for `Cc1cc(C(=O)NNC(=O)COc2ccccc2Cl)n[nH]1`?
HP1b chromo inh: 29%; JMJD2A Tudor: 12%; Sfp inh: -5%; BAZ2B block: 4%; G9a inh: 79µM*

What do the screens show for `Fc1cccc(NCc2cccn2-c2nnc(N3CCOCC3)s2)c1`?
HP1b chromo inh: 30%; JMJD2A Tudor: -17%; BAZ2B block: 0%[57.1 µM]; G9a inh: -2%[59 µM]

Results for O=C1C2=CC[C@H]3C(=O)N(c4cccc(Oc5ccccc5)c4)C(=O)[C@@H]3[C@@H]2[C@H](O)[C@@H]2O[C@H]12 ?
Sfp inh: -10%

What do the screens show for `COc1ccc(-c2cc(C(=O)N3CCN(c4ccccc4O)CC3)c3ccccc3n2)cc1`?
HP1b chromo inh: 14%; JMJD2A Tudor: -33%; BAZ2B block: -38%; G9a inh: inconclusive

What do the screens show for `C/C(=C\C(=O)c1ccc(F)cc1)Nc1ccc(N2CCOCC2)cc1`?
HP1b chromo inh: 3%; JMJD2A Tudor: inconclusive; Sfp inh: -19%; BAZ2B block: -9%; G9a inh: 40µM*

How did c1ccc(COCCCc2cnc[nH]2)cc1 do in these assays?
Sfp inh: -20%; G9a inh: 11%[59 µM]

What do the screens show for `COc1ccc(/C=N\NC(=S)SCN2C(=O)C3CCC(C)(C2=O)C3(C)C)cc1` (stereo unspecified)?
HP1b chromo inh: 1%; JMJD2A Tudor: inconclusive

Results for COc1cccc(CNC(=O)c2ccc(Cl)c(S(=O)(=O)N3CCOCC3)c2)c1 ?
HP1b chromo inh: 36%; JMJD2A Tudor: -15%; BAZ2B block: -24%; G9a inh: 1%[2.33 µM]

What do the screens show for `Cc1cccc(C(C)(C)C)c1OCCOCCN1CCCC1`?
HP1b chromo inh: -49%; JMJD2A Tudor: 2.2µM*; Sfp inh: 1%; BAZ2B block: -28%; G9a inh: inconclusive

Results for CN(Cc1ccc(F)cc1)C(=O)c1ccc(NS(=O)(=O)c2ccccc2)cc1 ?
HP1b chromo inh: 57%; JMJD2A Tudor: -11%; BAZ2B block: -9%; G9a inh: -30%

What do the screens show for `COc1ccc(-n2c(Cc3cccn3C)nnc2SCC(=O)Nc2ccccc2)cc1`?
HP1b chromo inh: -18%; JMJD2A Tudor: inconclusive; Sfp inh: -1%; BAZ2B block: inconclusive; G9a inh: 28µM*

Results for N#C/C(=C\c1ccccc1[N+](=O)[O-])C(=O)NCc1ccccc1 ?
HP1b chromo inh: 14%; JMJD2A Tudor: -27%; Sfp inh: -8%; BAZ2B block: -23%

How did COC(=O)C1=C(C)N(c2ccc(Cl)cc2)/C(=C/c2cccs2)C1=O do in these assays?
HP1b chromo inh: 27%; JMJD2A Tudor: -5%; Sfp inh: 6%; BAZ2B block: -3%; G9a inh: 5%[59 µM]

How did NC(=O)c1c(NC(=O)CSc2nnc(Cc3ccccc3)n2Cc2ccco2)sc2c1CCC2 do in these assays?
HP1b chromo inh: -19%; JMJD2A Tudor: inconclusive; Sfp inh: -13%; BAZ2B block: -35%; G9a inh: 40µM*

How did c1ccc2c(CNc3ccc(CNc4ncn[nH]4)cc3)cccc2c1 do in these assays?
HP1b chromo inh: inconclusive; JMJD2A Tudor: 56µM*; Sfp inh: -12%; BAZ2B block: 45µM*; G9a inh: inconclusive

What do the screens show for `CC(C)OC(=O)c1c2c(n3ccccc13)C(=O)c1ccccc1C2=O`?
HP1b chromo inh: inconclusive; JMJD2A Tudor: inconclusive; Sfp inh: inconclusive; BAZ2B block: 32µM*; G9a inh: inconclusive

How did COc1ccc(C(=O)Nc2ccncc2)cc1OC do in these assays?
HP1b chromo inh: 22%; JMJD2A Tudor: -11%; Sfp inh: -9%; BAZ2B block: 5%; G9a inh: -11%[12.7 µM]

Results for CCCCOC(=O)c1ccc(NC(=O)c2nn(C)cc2Br)cc1 ?
HP1b chromo inh: 103%; JMJD2A Tudor: 6%[57.1 µM]; Sfp inh: 5%; BAZ2B block: 8%; G9a inh: 10%[59 µM]
